Targets with a hit are over-represented here; the source holds about 8,800 in all. About 0.5% of all pairs of compound and target were hits. Unmarked numbers belong to inactive results.
Assays:
Experiment in all cases: log2 fold change, soluble protein after heating vs DMSO (PISA); higher = thermal stabilisation; K562 lysate, 10 uM; active = over 0.2 and 3.5 SD of the protein, either way, in both replicates (recomputed)
lapatinib = compound: CS(=O)(=O)CCNCc1ccc(-c2ccc3ncnc(Nc4ccc(OCc5cccc(F)c5)c(Cl)c4)c3c2)o1 [lapatinib]
How it was run: (§1)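 To prepare the extract, K562 pellets were dounce-homogenised in PBS pH 7.4 with 1 mM MgCl2, giving crude material at 1 mg/mL protein. This was treated with 10 μM compound for 30 min, then heated in aliquots for 3 min over 48°C-58°C before pooling and addition of NP-40 to 0.5% at 4°C. Centrifugation at 21,000xg for 90 min left soluble protein in the supernatant, which TMTpro 16plex LC-MS/MS quantified with equalised channel sums. Results are log-two fold changes in thermal stability compared with solvent controls, from duplicates.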

pictilisib = compound: CS(=O)(=O)N1CCN(Cc2cc3nc(-c4cccc5[nH]ncc45)nc(N4CCOCC4)c3s2)CC1 [pictilisib]
How it was run: as §1

[1] = compound: C[C@H](C1=CC=C(C=C1)C(=O)NC2=C3C=CNC3=NC=C2)N
How it was run: as §1

duvelisib = compound: C[C@H](Nc1ncnc2nc[nH]c12)c1cc2cccc(Cl)c2c(=O)n1-c1ccccc1 [duvelisib]
How it was run: as §1

gandotinib = compound: Cc1cc(Nc2cc(CN3CCOCC3)c3nc(C)c(Cc4ccc(Cl)cc4F)n3n2)n[nH]1 [gandotinib]
How it was run: as §1

doramapimod = compound: Cc1ccc(-n2nc(C(C)(C)C)cc2NC(=O)Nc2ccc(OCCN3CCOCC3)c3ccccc23)cc1 [doramapimod]
How it was run: as §1

bafetinib = compound: Cc1ccc(NC(=O)c2ccc(CN3CC[C@H](N(C)C)C3)c(C(F)(F)F)c2)cc1Nc1nccc(-c2cncnc2)n1 [bafetinib]
How it was run: as §1

[2] = compound: Cc1cccc(CC(=O)N2CCc3c2ccc(-c2cn(C)c4ncnc(N)c24)c3F)n1
How it was run: as §1

crizotinib = compound: C[C@@H](Oc1cc(-c2cnn(C3CCNCC3)c2)cnc1N)c1c(Cl)ccc(F)c1Cl [crizotinib]
How it was run: as §1

tozasertib = compound: Cc1cc(Nc2cc(N3CCN(C)CC3)nc(Sc3ccc(NC(=O)C4CC4)cc3)n2)n[nH]1 [tozasertib]
How it was run: as §1

Sequence of UniProt O75419 (O75419 whole entry, looked up): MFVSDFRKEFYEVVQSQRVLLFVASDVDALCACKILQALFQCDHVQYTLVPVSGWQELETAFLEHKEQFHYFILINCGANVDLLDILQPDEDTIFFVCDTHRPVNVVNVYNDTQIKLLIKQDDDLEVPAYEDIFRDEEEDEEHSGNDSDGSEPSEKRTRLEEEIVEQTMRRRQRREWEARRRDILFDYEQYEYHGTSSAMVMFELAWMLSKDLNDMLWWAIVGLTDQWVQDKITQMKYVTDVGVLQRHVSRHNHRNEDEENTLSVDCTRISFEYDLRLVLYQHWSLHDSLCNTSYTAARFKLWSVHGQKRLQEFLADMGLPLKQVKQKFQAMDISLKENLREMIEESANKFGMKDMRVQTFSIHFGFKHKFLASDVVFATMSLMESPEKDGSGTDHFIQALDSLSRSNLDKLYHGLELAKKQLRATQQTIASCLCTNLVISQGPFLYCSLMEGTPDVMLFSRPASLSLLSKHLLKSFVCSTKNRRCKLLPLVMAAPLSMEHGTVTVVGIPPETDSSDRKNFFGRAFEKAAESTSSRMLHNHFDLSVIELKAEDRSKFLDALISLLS
Sequence of UniProt Q9Y297 (Q9Y297 whole entry, looked up): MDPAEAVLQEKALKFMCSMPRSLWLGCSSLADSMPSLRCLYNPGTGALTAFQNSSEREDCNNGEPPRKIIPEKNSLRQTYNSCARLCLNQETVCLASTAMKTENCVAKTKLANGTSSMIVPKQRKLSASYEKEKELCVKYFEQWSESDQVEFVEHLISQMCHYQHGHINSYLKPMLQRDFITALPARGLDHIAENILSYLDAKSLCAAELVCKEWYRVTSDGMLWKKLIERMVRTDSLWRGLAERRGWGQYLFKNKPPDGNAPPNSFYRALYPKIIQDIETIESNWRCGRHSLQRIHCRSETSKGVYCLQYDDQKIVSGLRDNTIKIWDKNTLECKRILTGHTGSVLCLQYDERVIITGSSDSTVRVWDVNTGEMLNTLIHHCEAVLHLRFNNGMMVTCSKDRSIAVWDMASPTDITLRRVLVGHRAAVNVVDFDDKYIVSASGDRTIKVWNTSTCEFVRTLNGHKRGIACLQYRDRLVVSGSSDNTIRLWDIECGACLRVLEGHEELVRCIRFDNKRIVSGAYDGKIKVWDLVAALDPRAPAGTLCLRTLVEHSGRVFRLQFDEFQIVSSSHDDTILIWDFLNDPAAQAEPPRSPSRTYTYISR
Sequence of UniProt P21127 (P21127 whole entry, looked up): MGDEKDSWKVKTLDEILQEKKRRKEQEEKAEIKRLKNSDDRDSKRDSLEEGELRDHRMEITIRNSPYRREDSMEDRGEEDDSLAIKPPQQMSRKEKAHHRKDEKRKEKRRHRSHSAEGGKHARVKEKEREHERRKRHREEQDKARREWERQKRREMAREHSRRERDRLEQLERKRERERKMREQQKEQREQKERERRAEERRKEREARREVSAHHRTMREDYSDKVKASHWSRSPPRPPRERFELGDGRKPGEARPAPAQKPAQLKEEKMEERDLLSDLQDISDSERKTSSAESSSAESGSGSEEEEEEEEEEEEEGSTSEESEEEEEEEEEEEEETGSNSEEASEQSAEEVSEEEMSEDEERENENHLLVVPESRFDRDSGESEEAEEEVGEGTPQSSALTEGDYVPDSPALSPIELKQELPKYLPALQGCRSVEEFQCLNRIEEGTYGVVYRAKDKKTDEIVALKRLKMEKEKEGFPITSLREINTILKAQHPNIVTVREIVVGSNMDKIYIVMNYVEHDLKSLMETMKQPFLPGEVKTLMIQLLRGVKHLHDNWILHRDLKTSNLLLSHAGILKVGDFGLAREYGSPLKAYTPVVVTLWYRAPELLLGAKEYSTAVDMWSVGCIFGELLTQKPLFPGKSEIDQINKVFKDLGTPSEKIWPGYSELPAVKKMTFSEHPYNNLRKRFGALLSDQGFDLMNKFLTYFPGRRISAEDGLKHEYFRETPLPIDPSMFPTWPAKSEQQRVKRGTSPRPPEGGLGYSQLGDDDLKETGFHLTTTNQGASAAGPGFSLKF
Sequence of UniProt Q9HD20 (Q9HD20 whole entry, looked up): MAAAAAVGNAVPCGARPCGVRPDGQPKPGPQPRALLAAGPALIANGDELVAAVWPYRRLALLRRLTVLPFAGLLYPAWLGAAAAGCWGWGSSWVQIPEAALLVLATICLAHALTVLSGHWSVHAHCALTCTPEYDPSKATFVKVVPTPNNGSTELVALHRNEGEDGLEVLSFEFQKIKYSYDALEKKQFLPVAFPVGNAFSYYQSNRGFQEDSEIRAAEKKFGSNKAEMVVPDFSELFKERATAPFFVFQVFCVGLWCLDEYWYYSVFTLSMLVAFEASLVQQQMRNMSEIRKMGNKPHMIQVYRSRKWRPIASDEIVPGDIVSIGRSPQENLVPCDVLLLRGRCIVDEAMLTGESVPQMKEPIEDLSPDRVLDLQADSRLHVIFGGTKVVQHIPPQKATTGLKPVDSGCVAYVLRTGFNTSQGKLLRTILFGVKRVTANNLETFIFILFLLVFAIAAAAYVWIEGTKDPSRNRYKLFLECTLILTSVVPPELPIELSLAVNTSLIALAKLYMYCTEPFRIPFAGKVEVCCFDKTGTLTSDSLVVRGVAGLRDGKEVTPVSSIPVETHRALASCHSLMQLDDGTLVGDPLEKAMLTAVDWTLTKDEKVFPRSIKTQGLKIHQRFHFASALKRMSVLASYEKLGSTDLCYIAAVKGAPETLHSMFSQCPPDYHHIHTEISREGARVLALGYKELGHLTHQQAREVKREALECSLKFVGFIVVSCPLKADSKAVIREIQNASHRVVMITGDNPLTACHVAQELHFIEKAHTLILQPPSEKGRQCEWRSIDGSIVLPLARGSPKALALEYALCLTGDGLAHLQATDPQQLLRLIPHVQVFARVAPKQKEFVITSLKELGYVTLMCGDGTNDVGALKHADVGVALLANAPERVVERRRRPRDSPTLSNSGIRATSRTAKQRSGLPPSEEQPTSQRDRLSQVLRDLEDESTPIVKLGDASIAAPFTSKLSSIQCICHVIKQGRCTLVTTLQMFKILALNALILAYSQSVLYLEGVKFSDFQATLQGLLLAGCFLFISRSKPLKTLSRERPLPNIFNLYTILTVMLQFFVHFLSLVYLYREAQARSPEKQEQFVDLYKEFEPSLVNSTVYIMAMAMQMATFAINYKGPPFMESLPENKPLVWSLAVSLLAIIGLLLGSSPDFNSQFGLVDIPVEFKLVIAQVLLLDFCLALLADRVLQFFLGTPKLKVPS
Sequence of UniProt Q06187 (Q06187 whole entry, looked up): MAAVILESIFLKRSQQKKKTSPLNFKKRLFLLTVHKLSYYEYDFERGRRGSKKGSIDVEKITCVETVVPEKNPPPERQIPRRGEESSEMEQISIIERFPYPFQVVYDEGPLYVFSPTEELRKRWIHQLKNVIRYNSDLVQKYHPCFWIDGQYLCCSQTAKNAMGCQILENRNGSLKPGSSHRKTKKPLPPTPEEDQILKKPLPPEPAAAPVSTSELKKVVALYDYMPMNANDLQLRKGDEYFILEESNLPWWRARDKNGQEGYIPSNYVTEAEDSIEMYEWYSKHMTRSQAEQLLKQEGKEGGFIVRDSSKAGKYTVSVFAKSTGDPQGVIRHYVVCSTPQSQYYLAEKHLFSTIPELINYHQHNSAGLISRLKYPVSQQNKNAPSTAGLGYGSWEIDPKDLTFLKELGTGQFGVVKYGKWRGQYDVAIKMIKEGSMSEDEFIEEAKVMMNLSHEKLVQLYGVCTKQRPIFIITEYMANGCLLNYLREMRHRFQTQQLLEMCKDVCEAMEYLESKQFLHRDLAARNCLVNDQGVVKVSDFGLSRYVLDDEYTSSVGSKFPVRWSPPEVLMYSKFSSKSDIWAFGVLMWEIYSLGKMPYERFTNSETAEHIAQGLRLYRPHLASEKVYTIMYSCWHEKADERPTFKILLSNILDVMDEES
Sequence of UniProt Q6P1S2 (Q6P1S2 whole entry, looked up): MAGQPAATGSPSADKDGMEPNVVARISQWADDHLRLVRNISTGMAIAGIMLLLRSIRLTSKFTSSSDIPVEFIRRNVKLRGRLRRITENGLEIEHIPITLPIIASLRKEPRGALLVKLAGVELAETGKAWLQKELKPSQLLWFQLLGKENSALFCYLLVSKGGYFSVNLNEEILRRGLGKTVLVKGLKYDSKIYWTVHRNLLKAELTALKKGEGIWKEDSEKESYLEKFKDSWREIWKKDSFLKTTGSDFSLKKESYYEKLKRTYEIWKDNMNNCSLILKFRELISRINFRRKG
Sequence of UniProt P42574 (P42574 whole entry, looked up): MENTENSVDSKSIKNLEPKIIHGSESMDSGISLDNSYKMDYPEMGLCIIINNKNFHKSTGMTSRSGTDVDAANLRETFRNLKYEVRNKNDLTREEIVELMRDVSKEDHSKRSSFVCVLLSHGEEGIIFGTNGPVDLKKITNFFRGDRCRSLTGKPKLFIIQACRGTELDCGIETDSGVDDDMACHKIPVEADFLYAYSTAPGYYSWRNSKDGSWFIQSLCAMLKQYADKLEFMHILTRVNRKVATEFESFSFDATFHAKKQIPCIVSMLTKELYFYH
Sequence of UniProt Q7Z4R8 (Q7Z4R8 whole entry, looked up): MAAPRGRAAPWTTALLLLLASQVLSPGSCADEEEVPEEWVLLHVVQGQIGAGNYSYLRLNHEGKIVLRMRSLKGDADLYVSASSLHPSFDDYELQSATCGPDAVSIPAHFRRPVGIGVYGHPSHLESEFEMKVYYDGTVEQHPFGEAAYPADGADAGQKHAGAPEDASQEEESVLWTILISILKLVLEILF
Sequence of UniProt O15155 (O15155 whole entry, looked up): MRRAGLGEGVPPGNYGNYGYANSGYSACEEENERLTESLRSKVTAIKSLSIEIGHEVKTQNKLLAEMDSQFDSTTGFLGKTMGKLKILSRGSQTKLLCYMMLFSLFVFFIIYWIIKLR
Sequence of UniProt Q12981 (Q12981 whole entry, looked up): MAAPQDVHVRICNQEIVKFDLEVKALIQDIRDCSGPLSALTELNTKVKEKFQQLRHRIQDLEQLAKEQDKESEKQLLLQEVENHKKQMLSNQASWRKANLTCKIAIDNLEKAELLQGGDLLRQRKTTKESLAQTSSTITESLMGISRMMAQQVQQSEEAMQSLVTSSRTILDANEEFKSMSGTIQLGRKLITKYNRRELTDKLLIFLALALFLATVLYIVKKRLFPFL

Target | log2 fold change (lapatinib) | log2 fold change (pictilisib) | log2 fold change [1] | log2 fold change (duvelisib) | log2 fold change (gandotinib) | log2 fold change (doramapimod) | log2 fold change (bafetinib) | log2 fold change [2] | log2 fold change (crizotinib) | log2 fold change (tozasertib)
AURKA (UniProt O14965) | -0.101 | 0.112 | -0.071 | -0.006 | 1 (active) | -0.061 | -0.09 | -0.062 |  | 
CDK8 (UniProt P49336) | -0.035 | -0.033 | 0.129 | -0.075 | -0.065 | 0.322 | -0.043 | 0.119 | -0.032 | 
C3orf33 (UniProt Q6P1S2) | 0.09 | 0.059 | -0.541 | 0.101 | 0.14 | -0.025 | -0.046 | 0.263 | -0.051 | 
BAG4 (UniProt O95429) | 0.013 | -0.174 | -0.056 | 0.043 | 0.102 | -0.043 | -0.002 | 0.004 | 0.06 | 0.011
CAMK2B (UniProt Q13554) | 0.024 | 0.053 | -0.045 | -0.011 | 0.072 | -0.03 | 0.003 | 0.055 |  | -0.046
CDK11B (UniProt P21127) | -0.017 | -0.006 | -0.012 | 0 | 0.399 (active) | 0.031 | -0.042 | 0.007 | 0.461 (active) | 0.02
CASP7 isoform 3 (UniProt P55210) | -0.055 | 0.037 |  | 0.009 |  | 0.029 | -0.054 |  | -0.07 | 0.049
BTRC (UniProt Q9Y297) | 0.01 | -0.008 | 0.018 |  | 0.073 |  | -0.027 | 0.065 |  | -0.01
C18orf25 isoform 2 (UniProt Q96B23) | -0.001 | -0.235 | -0.017 | 0.017 | 0.061 |  | -0.025 | -0.021 |  | 0.001
ATP13A1 (UniProt Q9HD20) | -0.115 | -0.011 | 0.047 | -0.004 | -0.073 | -0.053 | -0.033 | 0.043 | 0.123 | 0.068
CEP295 isoform 3 (UniProt Q9C0D2) | -0.038 | 0.057 | -0.365 (active) |  | 0.058 | 0.059 | 0.031 | 0.072 | 0.004 | 0.111
CDK2 (UniProt P24941) | -0.026 | 0.028 |  | -0.026 | 0.403 (active) | 0.004 | 0.042 | -0.001 | 0 | 0.008
CDK11A (UniProt Q9UQ88) | 0.104 | -0.02 | 0.049 | -0.003 | 0.122 | -0.072 | -0.033 | -0.093 | 0.092 | 
BCAR1 isoform 6 (UniProt P56945) | -0.044 | 0.003 | 0.071 | 0.008 | -0.113 | -0.039 | -0.073 | -0.104 | 0.003 | 0.01
CASP3 (UniProt P42574) | 0.013 | -0.021 | 0.249 (active) | 0.007 | -0.084 | 0.005 | 0.107 | -0.089 | 0.001 | -0.016
CDS2 (UniProt O95674) | 0.02 | -0.007 | -0.029 | 0.088 | 0.048 | 0.009 | 0.006 | 0.019 | 0.031 | 0.054

Target | log2 fold change (lapatinib) | log2 fold change (pictilisib) | log2 fold change [1] | log2 fold change (duvelisib) | log2 fold change (gandotinib) | log2 fold change (doramapimod) | log2 fold change (bafetinib) | log2 fold change [2] | log2 fold change (crizotinib) | log2 fold change (tozasertib)
BUB1B isoform 3 (UniProt O60566) | 0.009 | -0.038 | 0.007 | 0.024 | -0.04 | 0.019 | -0.029 | 0.035 | -0.059 | -0.01
ATF7IP2 (UniProt Q5U623) | -0.03 | 0.05 | 0.05 |  | 0.027 | 0.073 | -0.023 | -0.155 | -0.215 | 
BNIP1 (UniProt Q12981) | -0.007 | 0.018 | 0.273 | -0.059 | -0.15 | 0.071 | -0.019 | -0.17 | -0.062 | 0.017
CAD (UniProt P27708) | -0.023 | -0.02 | -0.024 | -0.011 | -0.019 | 0.02 | -0.052 | 0.07 | -0.038 | 0
CCT6A (UniProt P40227) | -0.01 | 0.008 | 0.009 | -0.004 | -0.018 | -0.013 | 0.013 | -0.028 | 0.026 | -0.012
CDC45 isoform 3 (UniProt O75419) | -0.036 | -0.014 | 0.023 | -0.007 | -0.079 | -0.002 | -0.077 | -0.018 | -0.009 | 0
CDC25C (UniProt P30307) | -0.118 | -0.025 | -0.049 | -0.021 | -0.109 | -0.003 | 0.038 | 0.013 |  | 0.03
BICRA (UniProt Q9NZM4) | -0.099 | 0.052 | -0.027 | 0.105 | 0.171 | 0.014 | 0.078 | 0.133 | -0.059 | 
CARD9 (UniProt Q9H257) | -0.048 | -0.035 | -0.016 | -0.009 | -0.032 | 0.032 | -0.145 | 0.03 | -0.053 | 0.022
ATE1 (UniProt O95260) | -0.03 | -0.047 | 0.032 |  | -0.019 | 0.043 | -0.039 | 0.009 | -0.068 | 
BTK isoform 2 (UniProt Q06187) | -0.015 | -0.041 | -0.148 | 0.018 | 0.101 | 0.031 | -0.043 | 0.178 |  | -0.012
CHCHD1 (UniProt Q96BP2) | 0.025 | 0.001 | 1.33 (active) | 0.052 | -0.314 | 0.039 | 0.003 | -0.35 (active) | -0.069 | -0.016
C18orf25 (UniProt Q96B23) | 0.017 | -0.003 | 0.022 | -0.046 | 0.019 | 0.019 | -0.023 | -0.098 | -0.049 | -0.029
C6orf120 (UniProt Q7Z4R8) | -0.113 | 0.032 | -0.03 | -0.036 | -0.037 |  | 0.045 | -0.169 |  | 
BET1 (UniProt O15155) | -0.051 | -0.034 | -0.004 | 0.01 | -0.006 | 0.03 | -0.056 | 0.03 | -0.004 | 0

— the supplement of paper PMC10849652
